ChEMBL document CHEMBL4513216, “Probing the Open Global Health Chemical Diversity Library for Multistage-Active Starting Points for Next-Generation Antimalarials” (ACS Infect Dis, 2020)
In all, about 69,000 compounds went through this assay and about 8,600 (12%) showed an effect of 50% or more. Shown is part of a subset that was picked to be rich in strong results.

Tested on: Plasmodium berghei
Test: Screen against P. berghei liver stage (PbLuc), transformed with Luciferase, at 10uM
Assay type: functional, HepG2
Settings: tested at 10 uM

| Structure (SMILES) | INHIBITION [%] |
| --- | --- |
| CCN(CCNC(=O)c1cccc(C)c1C)C1CC1 | -16 |
| CNC(=O)NC(=O)C(C)N1CCN(C2CCCC2)CC1 (stereo not given) | 28.7 |
| CC(C)C(=O)N1CCCC(Cc2ccccn2)C1 (stereo not given) | 25 |
| CC(C)(NCCCOc1ccc(C#N)cc1)c1nccs1 | 53.8 |
| CCc1nc(C2CCCN2C(=O)c2ccc3c(c2)nc(C)n3C)no1 (stereo not given) | -8.3 |
| CC(C)(C)OC(=O)N[C@@H]1C[C@@H](O)CN(C(=O)c2cccc(F)c2)C[C@H]1O | 4.41 |
| O=C(Nc1ccc2c(c1)OCO2)Nc1cnn(C2CCOCC2)c1 | 36.5 |
| CC(C)(C)c1cnc(CN2CCC(CN3CCOCC3)CC2)o1 | 66.3 |
| CN(C)C(=O)[C@H]1CCS(=O)(=O)[C@@H]2CN(c3ncc(F)cn3)C[C@H]12 | 54.8 |
| c1ccc(-c2nc(CN3CCOC(Cn4cccn4)C3)cs2)cc1 (stereo not given) | -6.04 |
| Cc1n[nH]c(C2CN(C(=O)c3cc4c(s3)CCCC4)CCO2)n1 (stereo not given) | -1.14 |
| CN(C)S(=O)(=O)c1ccc2c(c1)N(Cc1nccn1C)CC2 | 37.1 |
| c1cc2c(cc1CN1CCCC3(CCOC3)C1)OCO2 (stereo not given) | 25.4 |
| CCOc1ccccc1NC(=O)CN(C)Cc1ccccc1Cl | 32 |
| CNC(=O)C1CCCCN1C(=O)Cc1csc(-c2ccc(C)o2)n1 (stereo not given) | -7.72 |
| Cc1ccc2c(n1)N(CCN(C)C)CCN(C(=O)N1CCOCC1)C2 | 18.3 |
| CC(NCc1ccnc(OC2CCC2)c1)c1cnn(C)c1 (stereo not given) | -4.92 |
| CCOc1cc(C)nc(N2CCN(Cc3nccn3CC)CC2)n1 | 50.8 |
| OC1CCN(c2cnnc3ccccc23)CC1 | 40.2 |
| CCn1cc(CN2CCN(Cc3cccc(OC)c3)C(=O)C2)cc1C#N | 56.3 |
| CC(O)CN1CCN(Cc2coc(-c3ccccc3)n2)CC1 (stereo not given) | 1.45 |
| COCCNc1nnc(S(=O)(=O)CCC(C)(C)C#N)s1 | 52.1 |
| CC(=O)N1CCOC(c2cncc(CCC(=O)N(C)C)n2)C1 (stereo not given) | -6.73 |
| COCC1CN(Cc2ccccn2)Cc2cn(C)nc21 (stereo not given) | 45.1 |
| Cn1nccc1C1CCN(CC(=O)NCC2CC2)CC1 | 70.8 |
| Cc1nc(C2CCCN(C(C)C)C2)sc1Br (stereo not given) | 11.8 |
| Cn1nccc1NC(=O)CN1CCc2sccc2C1 | 18.6 |
| O=c1oc(-c2ccc(F)cc2)nn1CN1CCN(C2CCCC2)CC1 | 29.4 |

| Structure (SMILES) | INHIBITION [%] |
| --- | --- |
| Cc1ccccc1S(=O)(=O)NC(=O)CSc1ccc2c(c1)OCCO2 | 5.65 |
| CSc1ccc(-c2nc(CN3CCC(CN)C3)c(C)o2)cc1 (stereo not given) | -70.3 |
| Cc1ccc(N2CCC3(CC2)CC(OCC(=O)N(C)C)CO3)nn1 (stereo not given) | 29 |
| Cc1cccc(-n2ncc3c2CCCC3NCc2cnn(C)c2C)c1C (stereo not given) | 33.4 |
| CCC(C)NC(=O)c1ccn(COc2ccccc2Cl)n1 (stereo not given) | 34.2 |
| CN1CCOCC2(CCN(Cc3ccc[nH]3)CC2)C1 | 18.7 |
| Cc1cc(CNC(=O)N2CCc3ccccc3C2CO)c(C)o1 (stereo not given) | 2.43 |
| NCCNS(=O)(=O)Cc1ccc(Br)cc1 | 16.9 |
| c1csc(CN2C[C@@H](n3cccn3)[C@H]3OCCC[C@H]32)c1 | -2.41 |
| COCCN1C[C@@H]2CN(Cc3ccsc3)CCC[C@]2(C(=O)O)C1 | 3.47 |
| CS(=O)(=O)c1cc(Cl)cnc1C1CCN(C(=O)C2CCOCC2)CC1 | 24.8535 |
| O=C(C1CCC1)N1CCCC(c2cccc(-n3ccnc3)n2)C1 (stereo not given) | 29.3 |
| CCCC(=O)Nc1cc2c(cc1OC)NC(=O)CC2c1ccc(CC)o1 (stereo not given) | 49.6 |
| Fc1cccnc1Oc1cc(F)c(CN2CCCC2)c(Cl)c1 | 60.9 |
| N[C@H]1c2ccccc2C[C@@H]1NC(=O)C1CCN(Cc2ccco2)CC1 | -13.6 |
| CC(C)C1COC2(CCN(Cc3ccco3)CC2)C1 (stereo not given) | -2.35 |
| Cc1nc(CN2CC[C@H]3[C@@H]2CCC(=O)N3c2cnn(C)c2)cs1 | -20.1 |
| O=C(CCc1ccsc1)N1CCCCC1Cn1cccn1 (stereo not given) | -23.9 |
| CC(=O)N1CCC(c2ccnc(Nc3cnccn3)n2)C1 (stereo not given) | 50.6 |
| COCCOc1cccc(C(=O)N2CCCC(n3ccnc3)C2)c1 (stereo not given) | 33.7 |
| COCCN1CC2(CCCN(C(=O)NCCc3cccs3)C2)CCC1=O (stereo not given) | 56.5 |
| c1cncc(CN2Cc3nccn3CC(Cn3cccn3)C2)c1 (stereo not given) | 30.3 |
| CC(C)NC(=O)C1CN(C(=O)c2ccccc2)CC12CCOCC2 (stereo not given) | 29.9 |
| CN(C)CC1COCCN1C(=O)c1ccccc1C(=O)c1ccccc1 (stereo not given) | 22.6 |
| CN(Cc1cnc(C(C)(C)C)nc1)Cc1nc2ccc(F)cc2[nH]1 | -0.18 |
| Cc1cc(=O)n(CC(=O)Nc2ccc(Cl)cc2)nc1C | 25 |
| Cc1ncnc2c1CCN(Cc1ccccn1)CC2 | -64.8 |
